{
  "source": "the antibiotic and cytotoxicity screens of Wong et al. (2023)",
  "note": "Hit rate of the full screen: of about 39,000 compounds, about 1,500 (3.8%) were called active. The list comes from a sample in which actives are over-represented; it also holds similar structures and randomly drawn compounds.",
  "data": [
    {"test_system": "HSkMC (human skeletal muscle cells)", "assay": "cytotoxicity call (relative viability < 0.9)", "conditions": "10 µM", "values": [
      {"smiles": "C[C@H](CO)N1C[C@H](C)[C@@H](CN(C)Cc2ccc(Cl)c(Cl)c2)OCCCC[C@H](C)Oc2ccc(NC(=O)CCC(F)(F)F)cc2C1=O", "cytotoxicity call": "inactive"},
      {"smiles": "OCc1ccccc1-c1ccccc1", "cytotoxicity call": "inactive"},
      {"smiles": "C[C@H](CO)N1C[C@H](C)[C@@H](CN(C)Cc2ccc(C(F)(F)F)cc2)Oc2ccc(NC(=O)Cc3cn(C)c4ccccc34)cc2C1=O", "cytotoxicity call": "inactive"},
      {"smiles": "Cc1noc(C)c1NC(=O)N(C)C[C@@H]1Oc2ccc(NC(=O)NC(C)C)cc2CC(=O)N([C@H](C)CO)C[C@H]1C", "cytotoxicity call": "inactive"},
      {"smiles": "C[C@H]1CN([C@@H](C)CO)C(=O)c2cc(-c3ccc(C(=O)N(C)C)cc3)cnc2O[C@@H]1CN(C)C(=O)c1ccncc1", "cytotoxicity call": "inactive"},
      {"smiles": "C[C@@H]1CN([C@@H](C)CO)C(=O)Cc2cc(NC(=O)Cc3cn(C)c4ccccc34)ccc2O[C@@H]1CN(C)S(=O)(=O)c1cn(C)cn1", "cytotoxicity call": "inactive"},
      {"smiles": "C[C@@H]1CN([C@@H](C)CO)C(=O)Cc2cc(NS(=O)(=O)c3ccc(Cl)cc3)ccc2O[C@@H]1CN(C)Cc1ccc(Oc2ccccc2)cc1", "cytotoxicity call": "active"},
      {"smiles": "C[C@@H]1CN([C@H](C)CO)C(=O)Cc2cc(NS(=O)(=O)c3ccc(Cl)cc3)ccc2O[C@@H]1CN(C)Cc1ccc(-c2ccccc2)cc1", "cytotoxicity call": "active"},
      {"smiles": "COCC#Cc1ccc2c(c1)O[C@H](CN(C)C(=O)c1ccccc1)[C@@H](C)CN([C@@H](C)CO)S2(=O)=O", "cytotoxicity call": "inactive"},
      {"smiles": "O=C(O)C1(c2cccs2)CCCC1", "cytotoxicity call": "inactive"},
      {"smiles": "C[C@H](CO)N1C[C@H](C)[C@@H](CN(C)S(=O)(=O)c2cn(C)cn2)Oc2c(NC(=O)c3ccc(-c4nccs4)cc3)cccc2C1=O", "cytotoxicity call": "inactive"},
      {"smiles": "CC(C)NC(=O)N(C)C[C@H]1Oc2ccc(NC(=O)C3CCCCC3)cc2C(=O)N([C@H](C)CO)C[C@@H]1C", "cytotoxicity call": "inactive"},
      {"smiles": "CC(C)C(=O)Nc1ccc([N+](=O)[O-])c(C(F)(F)F)c1", "cytotoxicity call": "inactive"},
      {"smiles": "COc1ccc(S(=O)(=O)N(C)C[C@@H]2Oc3c(NC(=O)Nc4cccc5ccccc45)cccc3C(=O)N([C@@H](C)CO)C[C@H]2C)c(OC)c1", "cytotoxicity call": "active"},
      {"smiles": "C[C@@H]1CCCCO[C@H](CN(C)CC2CCCCC2)[C@H](C)CN([C@H](C)CO)C(=O)c2cc(NC(=O)Nc3cccc4ccccc34)ccc2O1", "cytotoxicity call": "active"},
      {"smiles": "C[C@@H]1CN([C@H](C)CO)C(=O)Cc2cc(NS(=O)(=O)c3ccc(Cl)cc3)ccc2O[C@H]1CN(C)C(=O)Nc1cccc2ccccc12", "cytotoxicity call": "inactive"},
      {"smiles": "COc1ccc(NC(=O)Nc2cccc3c2O[C@H](CN(C)Cc2ccc(-c4ccccc4)cc2)[C@H](C)CN([C@@H](C)CO)C3=O)cc1", "cytotoxicity call": "inactive"},
      {"smiles": "C[C@H](CO)N1C[C@H](C)[C@H](CN(C)CC2CCCCC2)Oc2ccc(NC(=O)Nc3ccc(F)cc3)cc2CC1=O", "cytotoxicity call": "inactive"},
      {"smiles": "C=CCNC(=O)[C@H]1CCCN(S(C)(=O)=O)C1", "cytotoxicity call": "inactive"},
      {"smiles": "Cc1ccc(S(=O)(=O)Nc2ccc3c(c2)C(=O)N([C@H](C)CO)C[C@@H](C)[C@H](CN(C)C(=O)Nc2ccc(F)cc2)OCCCC[C@H](C)O3)cc1", "cytotoxicity call": "active"},
      {"smiles": "COc1cc(Nc2c(C#N)cnc3cc(OCCCN4CCN(C)CC4)c(OC)cc23)c(Cl)cc1Cl", "cytotoxicity call": "inactive"},
      {"smiles": "C[C@@H]1CN([C@H](C)CO)S(=O)(=O)c2ccc(C#CC(C)(C)O)cc2O[C@H]1CN(C)C(=O)C1CCCCC1", "cytotoxicity call": "inactive"},
      {"smiles": "C[C@@H]1CN([C@H](C)CO)C(=O)c2cc(NC(=O)CCN3CCOCC3)ccc2O[C@@H]1CN(C)CC1CC1", "cytotoxicity call": "inactive"},
      {"smiles": "C=C1C2CCC3(C)C(c4ccoc4)OC(=O)CC13OC1CC(=O)C(C)(C)C(C(O)C(=O)OC)C12C", "note": "(stereo not given)", "cytotoxicity call": "inactive"},
      {"smiles": "C=CCN1C(=O)[C@@]2(O[C@@H](CCO)[C@H]([Si](C)(C)c3ccc(OC)cc3)[C@H]2C)c2cc(N3C(=O)c4cccc5cccc3c45)ccc21", "cytotoxicity call": "active"},
      {"smiles": "O=[N+]([O-])c1cc(N(CCO)CCO)ccc1NCCO", "cytotoxicity call": "inactive"},
      {"smiles": "C=CC[C@@H](CC(=O)N[C@H](CO)Cc1ccccc1)C(=O)N[C@@H](COC(=O)[C@@H](CC=C)NC(=O)OCC1c2ccccc2-c2ccccc21)Cc1c[nH]c2ccccc12", "cytotoxicity call": "active"},
      {"smiles": "O=C(CN1C(=O)c2cccc3cccc(c23)C1=O)N1CCN(CCN2C(=O)[C@@H]3[C@@H](C2=O)[C@@H]2C=C[C@@H]3C2)CC1", "cytotoxicity call": "inactive"},
      {"smiles": "C[C@H](CO)N1C[C@H](C)[C@H](CN(C)Cc2ccncc2)OCCCC[C@H](C)Oc2ccc(NC(=O)Cc3ccccc3)cc2C1=O", "cytotoxicity call": "inactive"},
      {"smiles": "COc1ccc(S(=O)(=O)Nc2ccc3c(c2)C(=O)N([C@H](C)CO)C[C@H](C)[C@H](CN(C)Cc2ccc(C(F)(F)F)cc2)OCCCC[C@H](C)O3)cc1", "cytotoxicity call": "active"},
      {"smiles": "COc1ccc(S(=O)(=O)Nc2ccc3c(c2)C(=O)N([C@H](C)CO)C[C@@H](C)[C@@H](CN(C)Cc2ccc(Cl)c(Cl)c2)O3)cc1", "cytotoxicity call": "inactive"},
      {"smiles": "COc1ccc(S(=O)(=O)N(C)C[C@H]2OCCCC[C@@H](C)Oc3ccc(NC(=O)Nc4ccccc4)cc3C(=O)N([C@@H](C)CO)C[C@@H]2C)cc1", "cytotoxicity call": "inactive"},
      {"smiles": "C[C@H](CO)N1C[C@H](C)[C@H](CN(C)S(=O)(=O)c2cccs2)OCCCC[C@H](C)Oc2ccc(NC(=O)Nc3cccc4ccccc34)cc2C1=O", "cytotoxicity call": "active"},
      {"smiles": "C[C@H]1CN([C@@H](C)CO)C(=O)c2cccc(NC(=O)Nc3ccc(C(F)(F)F)cc3)c2O[C@@H]1CN(C)C(=O)NC1CCCCC1", "cytotoxicity call": "active"},
      {"smiles": "C[C@@H]1CN([C@H](C)CO)C(=O)c2cc(N(C)C)ccc2O[C@@H](C)CCCCO[C@H]1CN(C)C(=O)Nc1ccc(C(F)(F)F)cc1", "cytotoxicity call": "inactive"},
      {"smiles": "CC(C)NC(=O)N(C)C[C@@H]1Oc2cc(C#Cc3ccc(F)cc3)ccc2S(=O)(=O)N([C@H](C)CO)C[C@@H]1C", "cytotoxicity call": "inactive"},
      {"smiles": "COCCn1cc2c(n1)[C@H](CNC(=O)COC)OCC2", "cytotoxicity call": "inactive"},
      {"smiles": "COc1cc(O)cc(OC)c1O[C@@H]1O[C@H](CO)[C@@H](O)[C@H](O)[C@H]1O", "cytotoxicity call": "inactive"},
      {"smiles": "O=C(N[C@@H](c1cccnc1)c1ccc2c(c1)OCO2)C1CCN(CCOc2ccc(Cl)cc2Cl)CC1", "cytotoxicity call": "inactive"},
      {"smiles": "Cc1noc(C)c1NC(=O)Nc1cccc2c1O[C@@H](CN(C)C(=O)Nc1cccc3ccccc13)[C@@H](C)CN([C@H](C)CO)C2=O", "cytotoxicity call": "inactive"}
    ]}
  ]
}
